# Reference: PubChem BioAssay (NCATS)
# Several values for one entry are separate records, joined by “and”; a condition that tells them apart may be missing. Equal entries are not always repeated. Values without a mark were called inactive. Records with an inconclusive call do not appear. Entries that show only a call come without a potency. Activity calls are given as the source filed them. Calls come from the whole dose curve; as a rule, active = well fitted curve in the direction sought with a large enough effect; inconclusive = small, poorly fitted or top-dose-only effect, or another doubt; inactive = no such curve, though single readings can be large; an effect the other way counts as inactive or inconclusive.
# Key:
# [1] = qHTS assay for measurement of the activity of small molecule inhibitors on Zika virus induced Caspase-3 activity in human iPSC derived neural progenitor cells (hNPCs) (AID 1224857); conditions: hNPCs ZIKV-induced caspase-3/7, Caspase-Glo luminescence, 6 h; series mostly up to 45.7 µM; note: nearly all actives have a fitted effect of over 65% in size
# In short: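 Cells were plated at 350 per well and grown 16 to 20 hours. Compound pretreatment lasted one hour, after which ZIKV (2 FFU/cell) was added for 6 hours. Percent inhibition was normalized between uninfected and infected controls.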
# [2] = qHTS assay for measurement of the activity of small molecule inhibitors on Zika virus induced Caspase-3 activity in human astrocytoma cells (AID 1224859); conditions: SNB-19 ZIKV-induced caspase-3/7, luminescence, 6 h; series mostly up to 45.7 µM
# In short: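 Percent inhibition of virus-induced caspase-3/7 signal is calculated against uninfected and ZIKV-infected control cells. Cells are SNB-19, infected at 2 FFU/cell for 6 h after 1 h compound exposure.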
# [3] = qHTS of pediatric cancer cell lines to identify multiple opportunities for drug repurposing: Primary screen for TC32 cells (AID 1347089); conditions: TC32 Ewing sarcoma viability, CellTiter-Glo luminescence, 48 h; series mostly up to 45.8 µM; note: nearly all actives have a fitted effect of over 60% in size; note: potency is the fitted concentration of half-maximal effect
# In short: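 qHTS, TC32, 48 h drug treatment, CellTiter-Glo luminescence as a proxy for metabolically active cells; primary top concentration 46 µM (MIPE 11-pt, NPC 8-pt); confirmatory 11-pt.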
# [4] = qHTS Assay for Identifying Gametocytocidal Compounds (AID 743244); note: potency is the fitted concentration of half-maximal effect;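 for max response: actives lower the fluorescent signal which means gametocytes are killed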; conditions: P. falciparum 3D7 stage III-V gametocytes, alamarBlue, 72 h; max response: stronger effect = lower value
# In short: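 3D7 gametocytes, stages III–V, 20,000/well; cpd 72 h, 37 °C/5% CO2; + alamarBlue 24 h; fluor. Ex 525/Em 598.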
# [5] = P-glycoprotein substrates identified in KB-8-5-11 adenocarcinoma cell line, qHTS therapeutic library screen (AID 1346987); conditions: KB-8-5-11 (P-gp overexpressing) viability, CellTiter-Glo, 72 h; series mostly up to 44.5 µM; note: nearly all actives have a fitted effect of over 65% in size; note: potency is the fitted concentration of half-maximal effect
# In short: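 KB-8-5-11: colchicine-selected sub-line of KB-3-1 over-expressing P-gp; assay medium lacked colchicine. 72 h drug exposure at 37 degree C, CellTiter-Glo.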
# [6] = NS1 protein of Zika virus - qHTS assay to identify small molecule inhibitors in human HEK 293 cells (AID 1347053); conditions: HEK293 ZIKV MR766 infection, NS1 TR-FRET, 24 h; series mostly up to 46.1 µM; note: nearly all actives have a fitted effect of over 55% in size; note: potency is the fitted concentration of half-maximal effect
# In short: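 HEK 293 cells pretreated with compound for 1 h, then infected with ZIKV MR766 (MOI 0.5) for 24 h at 37 C. NS1 detected by TR-FRET with two anti-NS1 antibodies; normalized to uninfected (0%) and infected (100%) wells.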
# [7] = qHTS assay for cell viability of HEK293 cells (AID 743288); conditions: ATP luminescence (CellTiter-Glo), 18 h, stronger effect = lower value; note: nearly all actives have a fitted effect of over 50% in size
# In short: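 HEK293 parental, 2,000 cells/well; ≥5 h pre-incubation 37 C; pintool compound addition; 18 h, 37 C; CellTiter-Glo 30 min RT; luminescence read.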
# [8] = qHTS assay for cell viability of the p53RE-bla HCT-116 cell line (AID 743292); conditions: p53RE-bla HCT-116 viability, ATP luminescence, 16 h; series mostly up to 95 µM; note: nearly all actives have a fitted effect of over 55% in size; note: potency is the fitted concentration of half-maximal effect
# In short: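 Quantitative high-throughput format: compounds in DMSO were pinned onto p53RE-bla HCT-116 cells (4,000/well) and incubated 16 h at 37 C. Total intracellular ATP, read by CellTiter-Glo luminescence, reflects viable cell number.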
structure (smiles),measurement,setting,value
Cc1ccc(C(=O)Oc2ccc(C(O)CNC(C)(C)C)cc2OC(=O)c2ccc(C)cc2)cc1 (centres undefined),Potency,[1],inactive
same,outcome,[2],inactive
same,Potency,[3],inactive
CN1CCCN(C(c2ccccc2)c2ccc(Cl)cc2)CC1 (centres undefined),Potency,[1],inactive
same,outcome,[2],inactive
same,Potency,[3],inactive
CCN(CC)CC(=O)Nc1c(C)cccc1C(=O)OC,Potency,[1],inactive
same,outcome,[2],inactive
same,Potency,[3],inactive
CC[C@@H]([C@H](C)O)n1ncn(-c2ccc(N3CCN(c4ccc(OC[C@@H]5CO[C@@](Cn6cncn6)(c6ccc(F)cc6F)C5)cc4)CC3)cc2)c1=O,max response,[4],13.4%
same,Potency,[1],inactive
same,outcome,[2],inactive
same,Potency,[3],inactive
Cc1cnc(NS(=O)(=O)c2ccc(N)cc2)nc1,Potency,[1],inactive
same,outcome,[2],inactive
same,Potency,[3],inactive
C/C(=C(/OCCOc1ccc(Cl)cc1)c1ccc(Cl)cc1Cl)n1ccnc1,Potency,[1],inactive
same,outcome,[2],inactive
same,Potency,[3],inactive
O=C1NCCN1CCN1CCC(c2cn(-c3ccc(F)cc3)c3ccc(Cl)cc23)CC1,Potency,[1],inactive
same,Potency,[5],18.4 µM (active) and 20.6 µM (active)
same,Potency,[6],7.08 µM (active)
CC[C@@]1(O)C(=O)OCc2c1cc1n(c2=O)Cc2c-1nc1ccccc1c2/C=N/OC(C)(C)C,Potency,[1],inactive
same,outcome,[2],inactive
same,Potency,[3],0.0297 µM (active)
Cc1ccc(CCn2c3c(c4cc(Cl)ccc42)CN(C)CC3)cn1,Potency,[1],inactive
same,outcome,[2],inactive
same,Potency,[3],inactive
Cc1ncc([N+](=O)[O-])n1C,Potency,[1],inactive
same,outcome,[2],inactive
same,Potency,[3],inactive
COc1ccc(OC(=O)N(CC(=O)O)Cc2ccc(OCCc3nc(-c4ccccc4)oc3C)cc2)cc1,Potency,[1],inactive
same,outcome,[2],inactive
same,Potency,[3],inactive
CCC1=C[C@@H]2CN(C1)Cc1c([nH]c3ccccc13)[C@@](C(=O)OC)(c1cc3c(cc1OC)N(C)[C@H]1[C@@](O)(C(=O)OC)[C@H](OC(C)=O)[C@]4(CC)C=CCN5CC[C@]31[C@@H]54)C2,Potency,[4],11.2 µM (active)
same,Potency,[1],inactive
same,outcome,[2],inactive
same,Potency,[3],0.0264 µM (active)
c1ccc2c(c1)CCc1ccccc1N2,Potency,[1],inactive
same,outcome,[2],inactive
same,Potency,[3],inactive
CCCCCCCCCCCCCCCC[n+]1ccccc1,max response,[7],-27.3%
same,Potency,[8],inactive
same,Potency,[1],inactive
same,outcome,[2],inactive
NS(=O)(=O)c1ccc(N2CCCCS2(=O)=O)cc1,Potency,[1],inactive
same,outcome,[2],inactive
same,Potency,[3],inactive
Cc1nc(N)nc(N)c1-c1ccc(Cl)c(Cl)c1,Potency,[1],inactive
same,outcome,[2],inactive
same,Potency,[3],0.47 µM (active)
Oc1ccc(CCNCCCCCCNCCc2ccccc2)cc1O,Potency,[1],inactive
same,Potency,[5],inactive
same,Potency,[6],inactive
O=C1OC2(c3ccccc31)c1cc(I)c(O)c(I)c1Oc1c2cc(I)c(O)c1I,max response,[4],-3.42%
same,Potency,[1],inactive
same,outcome,[2],inactive
same,Potency,[3],inactive
CCN1CCCC1CN (centres undefined),Potency,[1],inactive
same,outcome,[2],inactive
same,Potency,[3],inactive
Cc1coc2ccccc2c1=O,Potency,[1],inactive
same,outcome,[2],inactive
same,Potency,[3],inactive
CCCC(=O)O[C@]1(C(=O)CCl)[C@@H](C)C[C@H]2[C@@H]3CCC4=CC(=O)C=C[C@]4(C)[C@@]3(F)C(=O)C[C@@]21C,max response,[4],13.2%
same,Potency,[1],inactive
same,outcome,[2],inactive
same,Potency,[3],inactive
CCN(CC)CCOc1ccc(/C(=C(\Cl)c2ccccc2)c2ccccc2)cc1,Potency,[8],70.8 µM (active)
same,Potency,[1],inactive
same,outcome,[2],inactive
CC(C)(C)C1CCC(CC2=C(O)c3ccccc3C(=O)C2=O)CC1 (centres undefined),Potency,[1],inactive
same,outcome,[2],inactive
same,Potency,[3],inactive
CC(C)(C)c1cc(C=O)cc(C(C)(C)C)c1O,Potency,[1],inactive
same,outcome,[2],inactive
same,Potency,[3],inactive
CC(C)OC(=O)c1cc2c(OCC(O)CNC(C)(C)C)cccc2[nH]1 (centres undefined),max response,[4],0.786%
same,Potency,[1],inactive
same,Potency,[5],inactive
same,Potency,[6],inactive
same,Potency,[3],inactive
O=C(O)c1ccc(OCCN2CCCCC2)cc1,Potency,[1],inactive
same,outcome,[2],inactive
same,Potency,[3],inactive
CC1(C)O[C@@H]2C[C@H]3[C@@H]4C[C@H](F)C5=CC(=O)C=C[C@]5(C)[C@@]4(F)[C@@H](O)C[C@]3(C)[C@]2(C(=O)CO)O1,max response,[4],-5.96%
same,Potency,[1],inactive
same,outcome,[2],inactive
same,Potency,[3],inactive
